High-throughput results as filed in PubChem.
Pf Dd2 inh: qHTS Primary assay for Inhibitors of Plasmodium falciparum Dd2 growth in vitro; P. falciparum Dd2 growth, SYBR Green, 72 h; Potency, µM (highest dose often 28.9 µM), for the others: at the top dose activity, negative = inhibition, hits mostly inhibitors; hit rate 4.3% among 120,000; active = well fitted inhibition curve with a large enough effect;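 note: plate controls were DMSO vehicle for no effect and reference drug for full effect; nearly all actives have a fitted effect of over 65% in size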
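Infected erythrocytes (Dd2, 0.3% parasitemia, 2.5% hematocrit final) are added to compound in RPMI-1640/Albumax II medium, grown 72 h at 37C in low oxygen, then lysed with saponin/Triton-X containing SYBR Green and read by fluorescence.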
The depositor's hits bear a star; i = inactive; [ ] = dose if it differs, or a comment. The entries come from a sample that favours hits as a whole. Potency is the fitted concentration of half-maximal effect.

SMILES | Pf Dd2 inh
Cc1cnc(C(=O)NC2C[C@H]3CC[C@@H](C2)N3C(=O)COc2ccccc2)cn1 (some centres not stated) | i
COc1ccc(Nc2ncncc2-c2nc(-c3ccccc3)no2)cc1OC | i
O=C(Cn1nnnc1CN1CCOCC1)N1CCN(c2ccc(Cl)cc2)CC1 | -13%
COc1ccccc1N1CCN([C@H]2[C@@H]3OC[C@@H](O3)[C@@H](NCc3ccc(F)cc3)[C@@H]2O)CC1 | 7.9µM*
Cc1cccc2c1nc1n2[C@@H](CNS(=O)(=O)Cc2ccccc2)COC1 | -27%[44.1 µM]
CCc1ccc(N2CC(c3noc(-c4cc(F)ccc4F)n3)CC2=O)cc1 (configuration not stated) | 72%
O=C1OCC2=C1C(c1ccccc1)NC(=O)N2CC(=O)N1CCOCC1 (configuration not stated) | -1%
CN1CCC(OCCCn2ccnc2-c2ccccc2C(=O)O)CC1 | 15%
O=C(NCc1ccccc1-n1cncn1)C12CNCC1CNC2 (configuration not stated) | -2%
O=C(c1cccs1)N1CCC(O)(c2ccccc2)[C@H](N2CCCC2)C1 (some centres not stated) | 1.4µM*
CN(C)c1ccc(CN2CCC(c3nc4ncccc4[nH]3)C2)cc1 (configuration not stated) | -7%
Cc1ccc(CN2CCCCCCNC(=O)CC2)s1 | i
O=C(NCc1nnc2ccc(-c3ccc(Cl)cc3)nn12)c1ccco1 | i
CC(C)NC(=O)N1CCC2(CC1)CN(C(=O)NC(C)C)CCO2 | 15%
COc1cccc(-c2ncc3c(n2)OCCN(Cc2ccccc2)C3=O)c1 | i
CC1=C[C@@H](CNC(=O)c2cccnc2)[C@H](C(C)C)C[C@H]1CC(=O)N1CCCC1 | -29%[44.1 µM]
Cn1cnc(S(=O)(=O)N2CCC(Cc3nncn3CC3CC3)C2)c1 (configuration not stated) | -17%
FC(F)(F)Oc1ccc2c(c1)NC(c1ccncc1)=NC(c1cccs1)=N2 | -26%
CCCN1CCCn2nc(CNC(=O)Nc3ccccc3SC)cc2C1 | 1%
CN(C)C(=O)c1nc(-c2ccc(S(C)(=O)=O)cc2)c2cnccn12 | -3%
CC(C)c1ccc(S(=O)(=O)N2CCC(Oc3ncccc3C(=O)N(C)C)C2)cc1 (configuration not stated) | i
Cc1oc2c(c1C(=O)N1CCN(c3ccccc3)CC1)CN(Cc1ccc(F)cc1)CC2 | 11µM*
O=C(NCCc1noc(C2CC2)n1)Nc1ccc(C(F)(F)F)cc1 | -30%
O=[S+]1([O-])NC2(CCN(Cc3ccc(F)cc3)C2)COc2ncccc21 (configuration not stated) | -14%
CC(C)(C)c1ccnc(N[C@H]2CO[C@H]3[C@@H]2OC[C@@H]3NC(=O)NCc2ccccc2)n1 | 5µM*
SMILES | Pf Dd2 inh
O=C1Nc2ccc(-c3ccccc3)cc2C(=O)N2CCN(C(=O)c3cccnc3)C[C@H]12 | -25%[44.1 µM]
COC(=O)c1scc(-c2ccc(C)cc2)c1S(=O)(=O)Nc1cccc(Cl)c1C | i
O=C(CC1CCCCN(Cc2ccccc2)C1=O)Nc1ccc(F)cc1F (configuration not stated) | -3%
COc1cccc(-c2cc3c(=O)n(CCNC(=O)c4cc(C)cc(C)c4)ccn3n2)c1 | -7%
Cc1ccc(CNC(=O)c2cc(S(=O)(=O)N3CCCCC3)cn2C)cc1 | -21%
Cn1cccc1C(=O)N[C@@H]1CN(c2ncccn2)C[C@H]1CO | i
Cc1ccc(C(=O)N2CCC3(CC2)N=C(c2ccccc2)NO3)cc1 | i
CCOc1ccccc1CN1CCc2nc(N3CCN(c4ccccc4F)CC3)ncc2C1 | 8.9µM*
COc1ccc(-c2nc3c([nH]2)CN(S(=O)(=O)N2CCCC2)CC3)cn1 | -22%
COc1ccccc1-c1[nH]nc2ncc(-c3ccc(C)cc3)nc12 | i
Cc1ccc(C(=O)Nc2cccc3cccnc23)cc1Cl | 4%
O=C1Nc2ccccc2CN(Cc2ccc(Cl)cc2)C12CCNC2 (configuration not stated) | 10µM*
CCOc1ccccc1C(=O)N1CCC(N2C(=O)CCC2C(=O)NC(C)C)CC1 (configuration not stated) | -9%
CN1CCN(c2nc3c(c(=O)[nH]2)CCN(Cc2ccc(C#N)cc2)CC3)CC1 | 73%[5.79 µM]
COC(=O)c1ccc(CN2C(=O)[C@@H]3C[C@@H](O)CN3C3(CN(Cc4ccc(OC)cc4)C3)C2=O)cc1 | i
CC(=O)N1CC2(CCN(Cc3ncccn3)CC2)CC1C(=O)O (configuration not stated) | 6%
COC(=O)c1cccc(C(=O)NC2CCCN(CCCc3ccccc3)C2)c1 (configuration not stated) | 8.9µM*
CCOc1ccccc1C(=O)Nc1ccc2nc3c(c(Nc4ccc(OC)c(OC)c4)c2c1)CCCC3 | 1.1µM*
COc1cc(NC(=O)c2oc3c(c2C)-c2nn(Cc4cccc(Cl)c4)cc2CC3)cc(OC)c1 | -28%
Cc1cccc(N2Cc3c(ncnc3NCc3ccc(C(F)(F)F)cc3)CN(C)C2=O)c1 | 1%
O=C(CN1CC2CC(C1)[C@H]1CCCC(=O)N1C2)Nc1ccc2c(c1)OCCO2 (some centres not stated) | -6%
O=C(O)CCn1ncc2cc(OC3CCN(C(=O)c4cc(F)ccc4Cl)CC3)ccc21 | -10%
Cc1ccc(CN2CCc3nc(N4CCOCC4)[nH]c(=O)c3CC2)cc1C | i[5.79 µM]
CNc1oc(-c2ccc(COc3ccc(C)cc3)o2)nc1C#N | -16%
O=C(C1CCCC1)N1CCC(N2CC(OCC3CC3)C23CCOCC3)CC1 (configuration not stated) | i
SMILES | Pf Dd2 inh
COc1ccc(CNC(=O)Cn2c(=O)oc3cc(S(=O)(=O)N4CCC(C)CC4)ccc32)cc1 | -29%
Cc1ccc(C)c(CN2C(=O)c3ccccc3S(=O)c3ccc(C(=O)NCc4ccccc4Cl)cc32)c1 (configuration not stated) | -7%
COC(=O)N1CCn2c(nnc2-c2ccccc2)C1 | -14%[44.1 µM]
Cn1ccnc1-c1ccc(N2CC[C@](C)(O)[C@@H](O)C2)nn1 | 0%
COc1ccc(-c2noc(N3CCC(C(=O)N(C)c4cc(Cl)ccc4OC)CC3)n2)cc1 | 10µM*
CC(C)(Oc1ccc(Cl)cc1)C(=O)Nc1cccc(-c2cn3cccnc3n2)c1 | 11µM*
CC(C)NC(=O)NCc1nnc2n1C(C(=O)NCCc1ccc(Cl)cc1)CC2 (configuration not stated) | 18%
CC(C)CC(=O)N1C[C@@H](Oc2ccccc2)C[C@H]1C(=O)N1CCCC1 | -1%
Cc1cc(C)n2nc(CC(=O)NC[C@@H]3C[C@H](F)CN3)nc2n1 | -8%
O=C(Nc1ccc2ncnc(N3CCCC3)c2c1)c1cccc(Br)c1 | -20%
COC(=O)c1ccc(COC(=O)C2=CN(C)S(=O)(=O)N=C2C)o1 | 4%
CC(C)c1ccc(OCC(=O)NCC(c2ccc(Cl)cc2)N2CCOCC2)cc1 (configuration not stated) | 10µM*
COc1ccc(-n2c(SCC(=O)N3CCCc4ccccc43)nc3c([nH]c4ccccc43)c2=O)cc1 | 12%
COc1ccc(-n2nc(C)c([C@@H]3C=C[C@@H](NC(=O)NC4CCCCC4)C3)c2C)cc1 | 16µM*
CN1CCC2(C1)CN(Cc1ccccc1)c1ccc(C(=O)NCc3cccs3)cc12 (configuration not stated) | 7.1µM*
Brc1csc(CN2CCc3nc(Nc4ccccc4)ncc3C2)c1 | 10µM*
Cn1c(Cn2cccn2)nnc1C1CC(NC(=O)CN2CCCC2=O)C1 (configuration not stated) | -3%
